A selection: hits, their analogues and other compounds. The true share with any hit is near 3.4%.
RE007 growth inh = less growth of the S. pombe RE007 Vpr strain | Potency, µM (titrated, usually from 92.2 µM), without a hit: at the top dose activity change, negative = less growth, usual class: inhibitors | S. pombe RE007 Vpr strain, BacTiter-Glo ATP luminescence, 24 h | AID 651644 | 360,000 compounds, 0.21% hits; active means well fitted falling curve with a large enough effect; inconclusive means small, poorly fitted or top-dose-only effect; inactive means no such curve, though single readings can be large or run the other way; further: nearly all actives have a fitted effect of over 50% in size
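Fission yeast RE007 carrying one integrated HIV-1 vpr copy, seeded at OD 0.01 in PMG+AL medium with 23 nL pinned compound. Grown 24 h at 30 degrees; viability read by BacTiter-Glo luminescence after 5 min.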
AmpC no deterg = AmpC beta-lactamase inhibition without detergent; P00811; AmpC nitrocefin hydrolysis, absorbance 480 nm, 0.0001% Triton; Potency, µM (titrated, usually from 57.1 µM), inactives show at the top dose activity change, negative = inhibition, usual class: inhibitors; 330,000 compounds, 0.52% hits; AID 485341;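 further: plate controls were no compound for no effect and no enzyme for full effect; nearly all actives have a fitted effect of over 20% in size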
Target sequence (P00811 whole entry, looked up): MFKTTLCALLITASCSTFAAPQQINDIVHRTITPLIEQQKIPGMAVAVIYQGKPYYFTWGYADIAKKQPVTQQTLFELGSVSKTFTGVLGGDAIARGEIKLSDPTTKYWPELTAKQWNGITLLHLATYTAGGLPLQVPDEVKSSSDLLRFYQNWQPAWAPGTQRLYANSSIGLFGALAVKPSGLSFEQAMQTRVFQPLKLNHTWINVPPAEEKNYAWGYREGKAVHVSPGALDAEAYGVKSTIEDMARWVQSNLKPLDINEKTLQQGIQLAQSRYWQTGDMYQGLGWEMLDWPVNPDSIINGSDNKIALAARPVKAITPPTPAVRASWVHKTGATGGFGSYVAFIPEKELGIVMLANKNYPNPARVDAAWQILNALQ
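20 mM phosphate pH 7.0 + 0.01% (detergent screen) or 0.0001% Triton X-100; 5.3 nM AmpC reagent; cpd preinc 15 min RT; nitrocefin (800 uM stock) to start; A480 q20 s × 4 min; Activity was normalised to no-enzyme and no-compound control wells.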
Sm TGR block = blocks Schistosoma mansoni thioredoxin glutathione reductase | Q962Y6 | purified TGR, DTNB reduction, TNB absorbance 405 nm | Potency, µM (highest dose often 114 µM), for the others: top-dose activity change, negative = inhibition, most hits filed as inhibitors | 360,000 compounds, 3% hits; further: nearly all actives have a fitted effect of over 60% in size
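TGR 20 nM + NADPH 100 uM (dispensed conc.), cpd preinc 15 min RT; start with NADPH (500 uM addition) then DTNB (15 mM addition). Kinetic TNB absorbance, 405 nm filter. Four-parameter Hill fit across titration.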
Giardia FBPA inh = Giardia lamblia aldolase inhibition; A8B2U2; Potency, µM (doses to about 59.6 µM), for the others: at the top dose activity, negative = inhibition, most hits filed as inhibitors; AID 2451; purified Giardia FBPA; 290,000 compounds, 0.71% hits; further: nearly all actives have a fitted effect of over 55% in size
Target sequence (A8B2U2 whole entry, looked up): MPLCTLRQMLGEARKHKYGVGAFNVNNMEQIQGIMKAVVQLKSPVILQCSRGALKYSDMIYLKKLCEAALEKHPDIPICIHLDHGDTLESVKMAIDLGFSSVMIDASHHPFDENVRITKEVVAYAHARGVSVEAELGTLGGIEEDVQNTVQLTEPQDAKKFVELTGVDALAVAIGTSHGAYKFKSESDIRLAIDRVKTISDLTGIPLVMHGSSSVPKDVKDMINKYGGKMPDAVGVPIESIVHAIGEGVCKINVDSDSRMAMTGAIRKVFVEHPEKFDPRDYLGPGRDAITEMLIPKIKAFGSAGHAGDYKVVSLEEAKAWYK
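Giardia FBPA (40 nM reagent) was preincubated 10 min at RT with compound (up to 57.5 uM final), then substrate plus GAPDH/TPI/NAD/arsenate coupling system with diaphorase/resazurin was added; resorufin fluorescence (525/598 nm) was read after 20 min.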
AmpC detergent = blocks E. coli AmpC beta-lactamase in detergent assay. P00811. AmpC hydrolysis of nitrocefin, absorbance 480 nm, 0.01% Triton. Potency, µM (doses to about 114 µM), without a hit: at the top dose activity change, negative = inhibition, most hits filed as inhibitors. 370,000 compounds, 0.041% hits;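 further: 0% = no-compound wells and -100% = no-enzyme wells; nearly all actives have a fitted effect of over 25% in size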
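AmpC (5.3 nM in the dispensed reagent) in 20 mM phosphate pH 7.0 with 0.01% (detergent screen) or 0.0001% Triton X-100 was preincubated with compounds for 15 min at room temperature. Nitrocefin was then added from an 800 uM solution, and hydrolysis was followed at 480 nm.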
Numbers without * were called inactive; u = inconclusive; x = no result given; [ ] = dose if it differs, or a comment. Unless noted, the call rests on the fitted dose curve; in most records, active means well fitted curve in the direction sought with a large enough effect; inconclusive means small, poorly fitted or top-dose-only effect, or another doubt; inactive means no such curve, though single readings can be large; an effect the other way counts as inactive or inconclusive. Unless noted, on the % scale 0 is the no-effect control and ±100 the full control effect; potency means the concentration at half of the fitted maximal effect.

SMILES	RE007 growth inh	AmpC no deterg	Sm TGR block	Giardia FBPA inh	AmpC detergent
CCCCc1nc2c(c3c1C[C@H](C)OC3)CN(S(=O)(=O)c1ccc3c(c1)OCCN3C)CC2	x	x	x	1.3%[12.9 µM]	x
CCN(CC(=O)Nc1ccccc1OC)CC(=O)Nc1ccccc1C(F)(F)F	-1.6%	75.3%	-7.8%	-4.8%	u
CSc1cccc(NC(=S)N2CCC(N(C)C3CCCCC3C)CC2)c1 (centres undefined)	-5.6%	-19.1%	22.4µM*	5.8%	3.7%
CCOC(=O)C1CCCN(C2CC(=O)N(c3ccc(NC(C)=O)cc3)C2=O)C1 (centres undefined)	0.1%	-10.4%	44.7µM*	1.6%	4.7%
c1ccc(-c2csc3ncnc(N4CCN(Cc5ccc6c(c5)OCO6)CC4)c23)cc1	-4.4%	-23.4%	17.8µM*	-0.2%	1.5%
COc1cccc(CNn2c(-c3cccc(C)c3)nc3ccccc3c2=O)c1	-7.9%	2.6%	-11.3%	-5.8%	-1.6%
CC(C)(C)OC(=O)N[C@H]1C=C[C@H](OC(=O)CC(=O)OCC(F)(F)F)C1	-3.6%	-0.5%	x	x	x
COc1ccc(-n2c(Cc3cccn3C)nnc2SCC(=O)NCc2ccco2)cc1	0.0%	53.8%	56.2µM*	3.5%	u
Cc1ccc(SCC(=O)NCc2ccco2)cc1	-2.4%	-30.3%	u	-0.5%	1.4%
COc1cc(CN2CCN(Cc3ccc(C)cc3)C(CCO)C2)cc(OC)c1O (centres undefined)	-5.8%	75.0%	6.31µM*	u	8.1%
COc1cc(NS(=O)(=O)c2ccc(NC(=O)c3ccc(OC)c(Br)c3)cc2)nc(OC)n1	x	x	0.3%	x	-7.4%
Nc1ccc(C(=O)OCc2nc3c(ccc4ccccc43)[nH]2)cc1	2.2%	-35.9%	-6.1%	-18.1%	-10.5%
CN(C)CCCNc1cc(-c2ccccc2)nc2cc(-c3cccc(F)c3)nn12	1.9%	154.9%	100µM*	9.6%	-5.5%
Cc1c(C(=O)NCc2ccc3c(c2)OCCO3)sc(=O)n1Cc1ccccc1C#N	-4.0%[18.4 µM]	x	x	x	x
C=CCOc1c(Cl)cc(CNc2ccc(N(C)C)cc2)cc1OC	-18.3%	-4.8%	17.8µM*	4.46µM*	8.2%
CCOC(=O)C=C(C(=O)OCC)C(=O)OCC	11.2%	-3.3%	1.58µM*	-1.6%	3.0%
O=C(O)c1cccnc1SC1CC(=O)N(c2ccccc2)C1=O (centres undefined)	4.5%	-7.4%	50.1µM*	1.3%	3.2%
COc1ccc(C(=S)Nc2ccc(C)cc2)cc1	-13.8%	-4.1%	6.6%	-1.3%	-0.7%
Cc1cccc(N2CCN(C(=S)Nc3ccc4nc(N5CCN(C)CC5)cc(C)c4c3)CC2)c1C	-12.6%	-9.1%	-6.5%	7.8%	-6.9%
Oc1ccc(COCc2ccc(F)cc2)c2cccnc12	x	-39.3%	35.5µM*	x	u
CC(=O)N1N=C(c2ccccc2)OC1c1ccc([N+](=O)[O-])s1 (centres undefined)	35.5µM*	-24.8%	31.6µM*	u	-7.3%
Cc1cccc(N/N=C/c2ccc(O)c(O)c2O)c1	15.1%	u	7.08µM*	14.1µM*	-6.0%
Cn1nnnc1SCC(=O)c1ccc(Br)s1	-9.6%	-32.0%	-0.8%	-0.9%	-2.8%
O=C(Nc1ccc(N2CCN(C(=O)c3ccco3)CC2)cc1)C(c1ccccc1)c1ccccc1	u	14.2%	28.2%	-2.9%	-8.3%
O=C(CN(CCc1ccccc1)C(=O)Cn1nnc(-c2cccs2)n1)NCc1ccco1	15.8%	-8.4%	50.1µM*	1.1%	u
SMILES	RE007 growth inh	AmpC no deterg	Sm TGR block	Giardia FBPA inh	AmpC detergent
Fc1cc(F)cc(-c2c(-c3ccccc3)ncc3ccc(F)cc23)c1	-3.8%	-0.4%	44.7µM*	x	0.6%
CN1C(=O)C(O)(CC(=O)/C=C/c2ccco2)c2cc(Br)ccc21 (centres undefined)	4.8%	-19.2%	17.8µM*	0.2%	-6.0%
Cc1ccc(NC(=S)c2ccccc2)cc1	-7.1%	-14.0%	5.3%	-11.1%	-5.6%
O=[N+]([O-])c1cc(Br)c(O)c(C=Nc2ccc(N3CCOCC3)cc2)c1	-0.7%	81.9%	-9.5%	u	-0.9%
COc1cc2c(cc1OC)C(=O)N1[C@H]3c4cc(Cl)ccc4OC[C@@H]3[C@H](c3ccccc3)[C@]1(C)C(=O)N2	6.1%	108.5%	-4.7%	x	0.1%
Cc1n[nH]c(=S)c2nn(-c3cccc(Cl)c3)c(C)c12	x	-10.6%	79.4µM*	-18.2%	-6.0%
Cc1cccc(NC(=O)c2nc(S(C)(=O)=O)ncc2Cl)c1	x	x	4.47µM*	x	1.6%
CCc1nnc(NC(=O)CSc2nc3[nH]ncc3c(=O)[nH]2)s1	4.6%	-10.1%	5.1%	-4.5%	11.8%
c1ccc2c(c1)NCC1CCCN21 (centres undefined)	-24.0%	-15.4%	31.6µM*	-29.9%	-2.7%
Cc1ccc(C)c(/C(O)=C2/C(=O)C(=O)N(CCN3CCOCC3)C2c2ccco2)c1 (centres undefined)	-4.1%	131.6%	20µM*	-12.7%	10.1%
COc1ccc(-c2nc(CS(=O)CC(=O)NCc3ccco3)c(C)o2)cc1 (centres undefined)	5.6%	1.9%	0.0%	3.7%	u
Cc1ccc(Sc2c([N+](=O)[O-])c(=O)n(C)c3ccccc23)cc1	7.4%	-23.8%	2µM*	-5.1%	4.7%
Cc1ccc(CSCCNC(=O)CN(c2cc(C)ccc2C)S(C)(=O)=O)cc1	-3.6%	93.5%	-2.7%	-9.5%	u
CCOC(=O)C1=C(C)NC(C)=C(C(=O)OCC)C1c1ccc(C)o1	10.0%	21.9%	u	2.1%	-14.4%
COc1cc2cc(CCCOC(=O)c3ccc(Br)cc3)oc(=O)c2cc1OC	-22.9%	79.2%	u	x	6.9%
COc1ccc(NC(=O)NC(c2ccccc2)c2ccccc2)c(OC)c1	12.3%	-20.1%	-0.4%	12.6%	-11.6%
Cc1nc(C)c(-c2csc(Nc3cccc(O)c3)n2)s1	22.3%	-32.4%	-7.2%	-16.6%	2.5%
O=C(N/N=C/c1c(O)n(Cc2ccccc2)c(=O)[nH]c1=O)c1ccccc1O	16.2%	-36.5%	25.1µM*	u	-11.7%
COc1ccc2cc(C(c3nnnn3CCc3ccccc3)N3CCC(O)CC3)c(=O)[nH]c2c1 (centres undefined)	16.9%	53.0%	-25.7%	1.5%	-3.1%
Cc1cc(C)n(CCCO)c(=O)c1C#N	7.5%	-13.9%	1.5%	2.1%	u
CC(=O)NC(=S)Nc1ccc(NC(=S)NC(=O)c2cccs2)cc1	3.8%	10.1%	-26.1%	x	-3.1%

High-throughput results: PubChem, National Center for Advancing Translational Sciences (NCATS)
